Test results as given in PubChem BioAssay AID463173 (ICCB-Longwood Screening Facility, Harvard Medical School, 2010).
About 4,300 (8.3%) of roughly 52,000 compounds were called active. Many of the other results were omitted from the sample, so actives are more common in it than they were. Values without a mark were called inactive. No stated cut-off is given here; in the data, active means survival mostly below about 52% (no sharp cut-off); inactive means mostly above about 56%.

Each compound was assayed on DeltatarO mutant (assay: growth inhibition of S. aureus wild type versus tarO mutant, primary screen, teichoic acid synthesis inhibitors, RN4220, OD600 (AID 463173)). Details: OD600, 18 h, stronger effect = lower value, screened at 18.75 µg/mL (by protocol).

Structure (SMILES) | survival
Cc1ccc2oc(=O)c3cc(C(=O)Nc4ccc(C)c(F)c4)sc3c2c1 | 77%
Cc1cc2nc(-c3ccc(NC(=O)c4ccc(OCC(C)C)cc4)cc3)oc2cc1C | 78%
COCCOC(=O)c1c(C)oc2c1cc(NS(=O)(=O)c1ccc(Cl)c(C)c1)c1ccccc12 | 44% (active)
CCSc1nc2c([nH]c3ccccc32)c(=O)n1CC | 68%
COc1ccc(Cn2c(=O)[nH]c3cc(C(=O)N4CCN(c5cccc(OC)c5)CC4)ccc3c2=O)cc1 | 63%
CCc1ccc(CNC(=O)c2cccc(-n3cnc4cccnc43)c2C)cc1 | 88%
CCc1ccc(N(CC)C(=O)c2ccc3c(=O)n4c(nc3c2)CCCCC4)cc1 | 86%
O=C(NCCN1CCCCC1)c1ccc(Cn2c(SCc3cccc(F)c3)nc3cccnc32)cc1 | 103%
CCOC(=O)c1ccccc1NC(=O)CSc1ccc(-c2sc(-c3ccccc3)nc2C)nn1 | 34%
Cc1ccc(-n2nc3ccc(NC(=O)c4oc5ccccc5c4C)cc3n2)cc1 | 31% (active)
Cc1[nH]c2ccccc2c1C(c1ccccc1)c1cccs1 (stereo not drawn) | 7% (active)
COc1ccc(NC(=O)c2ccco2)cc1NC(=O)c1cc(Cl)ccc1OC | 49%
Cc1ccc2c(c1)C(=O)C(=O)N2Cc1ccc(OC(C)C)cc1 | 120%
CCC(C(=O)Nc1cc(OC)ccc1OC)n1c(C)c2cnn(-c3ccccc3)c(=O)c2c1C (stereo not drawn) | 107%
Cc1nnc(SCC(=O)O)n1N | 114%
Cn1c(SCc2ccccc2F)nc2c([nH]c3ccccc32)c1=O | 97%
CCCn1c(=NC(=O)c2cc3ccccc3o2)c(C(=O)OCC)cc2c(=O)n3ccccc3nc21 | 27% (active)
CCN1CCN(c2cc(C)c3cc(NC(=O)c4cc(Cl)ccc4OC)ccc3n2)CC1 | 8% (active)
CCc1cccc(C)c1NC(=O)c1cc(C)nc2c1c(C)nn2-c1cccc(Cl)c1C | 88%
CCCCN1C(=O)C(O)(c2c(C)[nH]c3ccccc23)c2ccccc21 (stereo not drawn) | 51%
COC(=O)CN1C(=O)CSc2ccc(S(=O)(=O)Nc3cccc(C)c3)cc21 | 101%
O=C1CC(c2nc(-c3ccccc3)no2)CN1c1ccc2c(c1)OCCO2 (stereo not drawn) | 93%
Cc1cc(N2CCN(c3cccc(C)c3C)CC2)n2cnnc2n1 | 99%
Cc1cc(NC(=O)CSc2nc3c([nH]c4ccccc43)c(=O)n2-c2ccccc2F)no1 | 88%
COc1ccc(N(C(=O)Cn2nnc3ccccc32)C(C(=O)NCC2CCCO2)c2sccc2C)cc1 (stereo not drawn) | 94%

Structure (SMILES) | survival
CCCCNC(=O)CSc1nc2nc(C)c(Cc3c(F)cccc3Cl)c(C)n2n1 | 31% (active)
COc1cc2c(C(=O)N3CCN(c4ccc(F)cc4)CC3)cn(CC(C)C)c(=O)c2cc1OC | 56%
CCOC(=O)COc1ccc(C2C(C(=O)OC)=C(C)NC3=C2C(=O)c2ccccc23)cc1Cl (stereo not drawn) | 119%
Cc1oc(-c2ccc(Cl)cc2)nc1Cn1c(=O)cc(C)c2c(C)nn(-c3cccc(F)c3)c21 | 82%
N#Cc1cnc(SCCc2ccccc2)nc1N | 81%
Cc1ccc(-c2nc3ncccc3o2)cc1NC(=O)c1ccc(-c2ccc(Cl)cc2)o1 | 35% (active)
O=C(CCCn1c(=O)[nH]c2ccccc2c1=O)NCc1ccccc1Cl | 123%
CCOC(=O)CNC(=O)CC(c1cc(OC)c(OC)c(OC)c1)N1Cc2ccccc2C1=O (stereo not drawn) | 47% (active)
CCCc1cc(=O)[nH]c(SCc2nc(-c3ccc(C)cc3)no2)n1 | 78%
CCCCNC(=O)c1ccc2c(c1)ncn2-c1cc(OC)ccc1OC | 112%
O=c1[nH]c2cc3c(cc2cc1C(c1nnnn1C1CCCC1)N1CCc2ccccc21)OCCO3 (stereo not drawn) | 64%
CCOC(=O)Cn1c(=O)n(CC2CCCO2)c2nc(-c3cccc(C)c3)nc(C(N)=O)c21 (stereo not drawn) | 79%
CCOc1ccccc1CNC(=O)c1ccc(Cn2c(=O)c3cccn3c3cccnc32)cc1 | 44% (active)
COc1ccc(CCNC(=O)c2ccc3c(c2)CCN3S(=O)(=O)c2ccc(C)cc2)cc1OC | 50%
Cn1nc(-c2ccccc2F)c2cc(C(=O)NCc3ccccc3Cl)sc21 | 56% (active)
Cc1ccccc1S(=O)(=O)Cc1ccc(C(=O)NCc2ccccc2Cl)o1 | 56%
CCc1ccc(NC(=O)CN2CCN(Cc3ccccc3)S2(=O)=O)cc1 | 68%
COc1ccc(-n2nc(C(=O)Nc3ccc(C)cn3)c3c4ccccc4n(C)c3c2=O)cc1 | 76%
CCc1ccc2ncc(C(=O)c3ccc(C)c(C)c3)c(N3CCC(C(N)=O)CC3)c2c1 | 86%
CCC(=O)Nc1ccc(-c2nc3ncccc3o2)cc1C | 73%
CNC(=O)C(=O)NCC(c1ccc2c(c1)OCO2)N1CCOCC1 (stereo not drawn) | 89%
Cc1[nH]c2ccccc2c1C(c1ccccc1)c1ccc(Cl)s1 (stereo not drawn) | 0% (active)
COc1ccccc1C(OC(=O)c1ccco1)C(=O)NCC1CCCO1 (stereo not drawn) | 85%
COc1ccc(-c2cc(-c3ccc(F)cc3)nc3c2COc2ccc(F)cc2-3)cc1 | 65%
CN(CC(=O)NCc1ccccc1Cl)S(=O)(=O)c1ccc2c(c1)c(=O)n(C)c(=O)n2C | 130%

Structure (SMILES) | survival
CCCC(=O)Oc1c(Sc2ccc(C)cc2)c(C)nn1-c1ccccc1 | 56%
COc1ccc(CNc2nc(-c3ccc(OC)cc3)cc(C(F)(F)F)n2)cc1 | -2% (active)
COC(=O)c1ccc(N2C(=O)c3ccc(N)cc3C2=O)cc1 | 73%
Cn1cnc2c(=O)oc3ccc(S(=O)(=O)N4CCN(c5ccccc5)CC4)cc3c21 | 77%
CCOC(=O)c1c(C)oc2nc(C)nc(Nc3ccc(C)c(Cl)c3)c12 | 89%
CC(=O)Nc1nonc1-c1nnc(SCC(=O)Nc2ccc(C)cc2)n1-c1ccccc1 | 53%
Cc1ccc(Cl)cc1N1CCN(C(=O)Cn2cnc3sc(C)c(S(=O)(=O)N4CCC(C)CC4)c3c2=O)CC1 | 47% (active)
O=C(CCS(=O)(=O)c1cccc2nonc12)Nc1ccc(F)cc1F | 124%
CCCSc1ncc(Cl)c(C(=O)Nc2sc3c(c2C(=O)NCC)CCCC3)n1 | 45% (active)
CCOc1ccc(NC(=O)CSc2oc(-c3ccc(F)cc3)nc2S(=O)(=O)c2ccc(C)cc2)cc1 | 63%
CC1CCc2sc3ncnc(NCCCN(C)C)c3c2C1 (stereo not drawn) | 117%
CCc1cccc(NC(=O)c2cc(-c3ccccc3)n[nH]2)c1 | 90%
Cc1ccc2c(CC(=O)Nc3c(C(=O)Nc4cccc(Cl)c4)oc4ccccc34)coc2c1C | 62%
CCN(C(=O)CCc1nc(-c2ccc(C)cc2)no1)c1cccc(Cl)c1 | -5% (active)
Clc1ccc(-c2noc(-c3cccnc3NCc3ccco3)n2)cc1 | 61%
COc1ccccc1C(=O)Nc1cc2c(cc1N1CCCCC1)n(C)c(=O)n2C | 78%
O=C(Cn1cc(C(=O)c2cccs2)c2ccccc21)Nc1ccc(Br)cc1 | 127%
COc1cc(NC(=O)C2CCN(S(=O)(=O)c3ccc4c(c3)oc(=O)n4C)CC2)cc(OC)c1 | 102%
CCc1cccc(C)c1Nc1c(-c2ccc(F)cc2)nc2sccn12 | 35%
CN(c1ccccc1)S(=O)(=O)c1nnc(NC(=O)c2cccs2)s1 | 43%
COc1ccc(CCNS(=O)(=O)c2ccc(N3CCCCS3(=O)=O)cc2)cc1OC | 69%
COc1cc(OC)cc(C(=O)Nc2cc(-c3nc4ccccc4s3)ccc2OC)c1 | 42% (active)
O=C(COc1ccccc1Cl)Nc1ccccc1OCc1cc(=O)n2ccccc2n1 | 92%
COc1ccc(OC)c(CCNC(=O)c2cc3c(s2)-c2c(C)cccc2OC3)c1 | 79%
Clc1ccc(OCc2nc3ccccc3n2Cc2ccccc2)c(Cl)c1 | 14% (active)

Structure (SMILES) | survival
CCOc1cc(S(=O)(=O)NCCc2c(C)[nH]c3ccc(C)cc23)ccc1Br | 92%
COc1ccc(CCNC(=O)CSCc2nc(-c3cccc(C)c3)oc2C)cc1OC | 66%
Cc1ccc(Nc2cc(C)nc3nc(Cc4ccc(Cl)cc4)nn23)cc1 | 52%
CN=C1SC(CC(=O)NC)C(=O)N1C (stereo not drawn) | 86%
Cc1cccc(NC(=O)C2CCCN(c3nnc(-n4c(C)ccc4C)s3)C2)c1C (stereo not drawn) | 75%
COC(=O)c1c(N)n(-c2cc(Cl)cc(Cl)c2)c2nc3ccccc3nc12 | 44% (active)
CCc1ccc(Nc2ncnc3c2cnn3-c2cc(Cl)ccc2C)cc1 | 77%
COc1ccccc1-c1noc(CCCC(=O)Nc2cc(C)ccc2C)n1 | 54%
CCOc1cc(-c2nc(-c3ccc(-c4ccc(C)cc4)nc3OC)no2)cc(OCC)c1OCC | 69% (active)
COc1cc(NC(=O)c2cc(Cl)c(OC)c(Cl)c2)ccc1NC(=O)c1cc2ccccc2o1 | 82%
CC(C)Oc1ccc(C(=O)Nc2nonc2-c2ccc(OC(C)C)cc2)cc1 | 75%
CCOc1ccc(NC(=O)c2cnn3c2NC(c2ccccc2)=CC3c2cccc(OC)c2OC)cc1 (stereo not drawn) | 62%
CCCCOc1ccc(Cn2c(=O)oc3ccc(C)cc32)cc1OC | 36% (active)
Cc1ccc(Nc2nc(C(=O)N3CCC(C)CC3)cs2)cc1 | 91%
COc1ccccc1N1CCN(C(=O)c2cn(C)c3ccc(S(=O)(=O)N4CCOCC4)cc3c2=O)CC1 | 84%
CCN(C(=O)Cn1ncc2c1-c1cc(C)ccc1OC2)c1cc(Cl)ccc1OC | 31% (active)
Cc1ccccc1CCNC(=O)C1CCN(c2nc3ccccc3nc2C(F)(F)F)CC1 | 72%
CCc1ccc(S(=O)(=O)c2nnn3c2nc(N(C)Cc2ccccc2)c2cc(Cl)ccc23)cc1 | 82%
COc1ccc(-c2nc3cc(C(C)C)ccc3o2)cc1NC(=O)c1ccccc1[N+](=O)[O-] | 50%
Cc1cccc(Cn2cccc2CNS(=O)(=O)c2ccccc2F)c1 | -2% (active)
CCOc1ccc(NC(=O)CC2C(=O)N(c3ccc(F)cc3)C(=O)N2Cc2ccc(OC)c(OC)c2)cc1 (stereo not drawn) | 90%
CCCn1c2ccccc2c2cnn(CC(=O)NCc3ccccc3Cl)c(=O)c21 | 108%
COc1cc(C(=O)N2CCN(CCc3ccncc3)CC2)cc(OC)c1OC | 89%
